This is a sample that favours compounds with a hit; in the whole collection about 0.9% have one here.
Mtb bLac sens – beta-lactam sensitization of Mtb H37Rv, H37Rv; M. tuberculosis H37Rv growth with meropenem, percent inhibition; inhibition, % at 25 µM; hit rate 0.27% among 330,000; AID 434955, 2010; call rule not given here;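 further: growth measured after seven days incubation then overnight dye step; 0% = bacteria only wells and 100% = bacteria with antibiotic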
ugtP null kill – growth inhibition of ugtP-null S. aureus, primary screen, RN4220 ugtP deletion, OD600. 16 h. growth inhibition, % (no concentration beside the values). hit rate 0.54% among 330,000. AID 1259309, 2017; in the data active means growth inhibition above about 68%;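 further: plate controls were untreated wells for no effect and antibiotic for full effect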
PfHsp40 yeast – rescue of yeast from PfHsp40 toxicity, primary screen, S. cerevisiae, ATP luminescence | S. cerevisiae expressing PfHsp40, growth rescue | growth rescue, % at 12.5 µM | hit rate 0.68% among 340,000; in the data active means growth rescue above about 28%, passing the limit was not always enough;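 further: yeast W303a lacking pdr1 and pdr3 grown in galactose medium; growth measured after three days at 30 °C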
BioA inh – M. tuberculosis BioA enzyme inhibitors, primary screen, biochemical, plate reader, single point, HTS; hit rate 0.096% among 360,000; purified M. tuberculosis BioA enzyme; inhibition, % at 9.99 µM; 7,8-diaminopelargonic acid synthase BioA (Mycobacterium tuberculosis); AID 602481, 2012; in the data active means inhibition above about 40%
RN4220 kill – growth inhibition of S. aureus RN4220, primary screen, OD600; inhibition, % (no concentration beside the values); AID 1259311, 2017; hit rate 0.33% among 330,000; 16 h; in the data active means inhibition above about 85%;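 further: plate controls were untreated cells for no effect and reference antibiotic for full effect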
* hit, by the source's call; x = not tested or not shown.

SMILES	Mtb bLac sens	ugtP null kill	PfHsp40 yeast	BioA inh	RN4220 kill
CC1CN(C(C)CO)C(=O)c2cc(NC(=O)CCC(F)(F)F)ccc2OC1CN(C)C(=O)NC1CCCCC1 (stereo not given)	x	-8.1	x	x	2.2
COC(=O)C1=C(c2cccc(OCc3ccccc3)c2)CC2CCC1N2C(=O)NCc1cc(C)oc1C(F)(F)F (stereo not given)	x	0.6	x	x	-4.5
CNc1ccc(Br)cc(C(=O)/C=C/c2cccc(OC)c2)c1=O	11.8	-5.6	1.3	2.1	4.5
CC(=O)C1=C(C)N(CC2CC2)C(=O)NC1c1ccc(Br)cc1 (stereo not given)	x	-1.5	x	x	2.2
COc1cccc(CN2CCN(C(=O)CC(C)C)CC2)c1	-2.5	3.0	35.9*	0.4	8.4
CCn1c(NN=O)nc2ccccc21	1.2	11.6	140.2*	0.6	-2.4
C#CCOCCOCCOCCNc1nc(N2CCN(C(=O)C(CCCCN)n3cc(C(N)CC(C)C)nn3)CC2)nc(N2CCN(C(=O)C(C(C)CC)n3cc(C(N)CO)nn3)CC2)n1 (stereo not given)	x	-6.0	x	x	0.9
Cc1nc2c(Cl)cc(Cl)cc2[nH]1	-0.9	-6.2	33.3*	x	5.4
COc1ccc(C(=O)NC(=S)Nc2ccc(N3CCN(C(C)=O)CC3)cc2)cc1[N+](=O)[O-]	-0.2	99.2*	-0.1	x	3.9
CC1c2cccc(O)c2C(O)=C2C(=O)[C@]3(O)C(O)=C(C(N)=O)C(=O)C(N(C)C)C3C(O)C21 (stereo not given in full)	x	99.4*	x	x	100.2*
COc1cc(C(=O)N/N=C(\c2ccccc2)c2ccccn2)cc(OC)c1OC	98.3	x	-1.9	x	x
COc1ccc(C2=CC(=O)CC(c3ccc(Cl)cc3)C2)cc1 (stereo not given)	x	-3.2	x	x	-5.3
CC(C)Cc1nc(SCc2cccnc2)c2c(=O)n(C)c(=O)n(C)c2n1	0.9	-3.9	32.9*	x	1.8
CN1C(=O)C(=Cc2ccccc2OCc2ccccc2Cl)C(=O)N(C)C1=O	-0.5	8.7	-0.2	x	8.8
CCCCCCn1c(=O)c(C(=O)NN=Cc2cccc(F)c2)c(O)c2ccccc21	x	100.0*	x	x	59.7
COc1cc(C=NNc2cccc(C)c2)cc(Br)c1O	x	96.0*	x	x	53.7
COc1ccc(OCC(O)CN(C)C(=O)C=Cc2cccc([N+](=O)[O-])c2)cc1 (stereo not given)	x	4.8	x	x	10.1
O=C(/C=C/c1ccc(S(=O)(=O)N2CCOCC2)cc1)NC(=S)Nc1ccc(N2CCOCC2)cc1	-0.9	0.0	45.9*	0.5	1.8
CC(C)(C)OC(=O)C(Cc1ccccc1)NC(=O)c1nc[nH]c1C(=O)N1CCNCC1 (stereo not given)	x	10.1	x	x	7.7
CC(C)(C)c1ccc(C=NOCC(=O)NCc2ccc(F)cc2)cc1	x	43.1	x	x	-7.0
CCOC(=O)Cc1csc(NC(=O)c2c(O)c3ccccc3n(CC(C)C)c2=O)n1	99.9	97.6*	-0.5	-2.1	97.0*
CCCCCCCn1c(NC(=O)CC)nc2ccccc21	98.0	x	93.1*	2.8	x
CC(C)COC(=O)c1cccc2c1-c1ccccc1C2=NO	x	96.3*	x	x	-4.1
C[CH2][Hg][S]c1ccccc1C(=O)O	100.3	98.4*	-7.6	-1.6	100.4*
COc1ccc(C(=O)N2CC3(CC(c4cccc(NC(=O)COc5ccc(Cl)cc5)c4)=NO3)CC2C(N)=O)cc1 (stereo not given)	x	-21.5	x	x	1.6
SMILES	Mtb bLac sens	ugtP null kill	PfHsp40 yeast	BioA inh	RN4220 kill
Cc1ccc(Nc2cc(C)nn2-c2nc(C)cc(=O)[nH]2)cc1	92.3	99.1*	13.2	0.4	97.6*
COC(=O)c1ccc2[nH]c(C3(O)CCCCC3)c(C)c2c1	-3.5	-25.7	0.9	-0.3	-2.7
O=C(NC(=S)NCc1ccc2c(c1)OCO2)c1ccccc1	-7.3	6.3	51.7*	2.6	-5.0
COc1ccc(C(=O)Nc2ccc(N3CCN(C)CC3)cc2)cc1[N+](=O)[O-]	-3.1	2.7	-0.1	x	9.7
CC(NC(=O)c1nc[nH]c1C(=O)NC(C)C(=O)OC(C)(C)C)C(=O)OCc1ccccc1 (stereo not given)	x	-1.8	x	x	6.5
COc1ccc(-c2noc(-c3ccccc3-c3ccccc3)n2)cc1	-0.7	88.3*	1.2	1.8	-3.3
COC(=O)CC1=C(C(=O)OC)C2(C(=O)N(C)c3ccccc32)C(C#N)=C(N)O1 (stereo not given)	-3.4	98.2*	0.2	-2.3	98.1*
O=S(=O)(Nc1nc2ccccc2nc1N1CCN(c2ccccn2)CC1)c1ccc(Cl)cc1	x	3.6	142.5*	3.8	5.2
CCC1C(Nc2ccccc2)CC2CCN3C(=O)CCCC1C23 (stereo not given)	x	3.8	x	x	4.1
O=C(COC(=O)c1cnc(Cl)c(Cl)c1)NCCC1=CCCCC1	-6.4	7.5	30.4*	x	2.6
CCC1=C(OC(=O)N(CC)CC)N2C(=O)OC(=NCc3ccccc3)[C@]2(C)C2C1=CCC1C(=O)NC(=O)C12 (stereo not given in full)	x	3.8	x	x	4.3
